Assays:
Assay in all cases: log2 ratio of Biotin-Ahx-Ub-VS probe labelling (fragment/DMSO); higher = less target engagement (more negative = stronger competition), active = hit call of the paper (q ≤ 0.05, log2 ratio ≤ -1)
Settings in all cases: compound concentration: 200 uM; treatment time: 3 h
USP19 = target: T1, USP19 (UniProt O94966)
T1 sequence (whole entry): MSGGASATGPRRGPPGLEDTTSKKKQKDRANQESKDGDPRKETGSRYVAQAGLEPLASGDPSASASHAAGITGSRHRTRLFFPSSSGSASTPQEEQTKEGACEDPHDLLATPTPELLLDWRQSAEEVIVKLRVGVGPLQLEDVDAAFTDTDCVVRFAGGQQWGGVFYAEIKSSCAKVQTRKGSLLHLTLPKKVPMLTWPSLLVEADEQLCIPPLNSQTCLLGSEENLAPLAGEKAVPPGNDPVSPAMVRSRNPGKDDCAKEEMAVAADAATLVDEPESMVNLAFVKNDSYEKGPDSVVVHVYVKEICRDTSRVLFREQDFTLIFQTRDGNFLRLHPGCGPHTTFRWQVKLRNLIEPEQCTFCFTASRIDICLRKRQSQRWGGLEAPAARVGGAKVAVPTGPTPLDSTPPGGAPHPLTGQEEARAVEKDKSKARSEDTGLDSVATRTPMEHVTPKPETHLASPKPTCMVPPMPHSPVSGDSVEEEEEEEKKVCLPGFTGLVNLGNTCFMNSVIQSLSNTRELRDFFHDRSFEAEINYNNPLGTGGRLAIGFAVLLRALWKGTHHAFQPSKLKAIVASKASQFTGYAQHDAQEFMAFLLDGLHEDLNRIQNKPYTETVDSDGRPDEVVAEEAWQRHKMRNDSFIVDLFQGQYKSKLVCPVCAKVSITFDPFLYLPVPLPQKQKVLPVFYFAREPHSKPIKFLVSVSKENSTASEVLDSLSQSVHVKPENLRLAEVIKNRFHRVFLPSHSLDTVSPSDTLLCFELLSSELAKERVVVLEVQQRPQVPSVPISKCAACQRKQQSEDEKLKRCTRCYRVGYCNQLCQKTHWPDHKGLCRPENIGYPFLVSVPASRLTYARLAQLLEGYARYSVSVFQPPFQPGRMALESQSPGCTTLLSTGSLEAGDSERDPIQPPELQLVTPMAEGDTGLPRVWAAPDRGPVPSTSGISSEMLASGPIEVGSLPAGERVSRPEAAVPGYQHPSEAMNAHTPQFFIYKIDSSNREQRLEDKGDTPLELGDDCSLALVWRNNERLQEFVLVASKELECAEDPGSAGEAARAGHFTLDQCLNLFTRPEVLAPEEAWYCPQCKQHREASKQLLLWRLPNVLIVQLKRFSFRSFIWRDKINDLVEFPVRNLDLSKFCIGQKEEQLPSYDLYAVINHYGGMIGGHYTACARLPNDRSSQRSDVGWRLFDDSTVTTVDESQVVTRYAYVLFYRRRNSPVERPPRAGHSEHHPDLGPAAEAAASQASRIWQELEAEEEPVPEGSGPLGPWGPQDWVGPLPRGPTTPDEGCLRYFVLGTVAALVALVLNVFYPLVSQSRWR
Method in brief: (§1)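 HEK293T lysate, 495 µg per sample in Tris/CHAPS/IGEPAL buffer with protease inhibitors, was treated in triplicate with fragment at 200 µM or vehicle for 3 h and then with Biotin-Ahx-Ub-VS at 0.5 µM final for 1 h. Labelled DUBs were NeutrAvidin-enriched, digested with LysC and trypsin, and run by diaPASEF LC-MS/MS. Spectronaut label-free quantities were global-median-normalised, and values are average log2 fragment/vehicle ratios by unpaired t-test on proteins with ≥2 unique peptides.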

USP22 = target: T2, USP22 (UniProt Q9UPT9)
T2 sequence (whole entry): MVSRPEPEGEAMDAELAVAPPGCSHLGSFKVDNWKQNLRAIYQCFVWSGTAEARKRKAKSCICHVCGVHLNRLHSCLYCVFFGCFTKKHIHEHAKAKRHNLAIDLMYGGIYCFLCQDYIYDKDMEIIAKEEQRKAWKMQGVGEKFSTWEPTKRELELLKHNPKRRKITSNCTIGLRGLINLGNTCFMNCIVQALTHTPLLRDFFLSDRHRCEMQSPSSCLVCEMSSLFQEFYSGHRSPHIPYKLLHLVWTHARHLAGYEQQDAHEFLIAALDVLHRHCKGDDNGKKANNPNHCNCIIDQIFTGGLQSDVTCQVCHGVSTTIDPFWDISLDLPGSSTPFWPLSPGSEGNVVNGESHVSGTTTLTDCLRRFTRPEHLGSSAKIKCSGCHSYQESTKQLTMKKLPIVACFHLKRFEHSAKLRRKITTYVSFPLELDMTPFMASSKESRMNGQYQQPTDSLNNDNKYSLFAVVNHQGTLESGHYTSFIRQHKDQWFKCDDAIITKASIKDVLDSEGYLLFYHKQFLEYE
Method in brief: as §1

USP24 = USP24 (UniProt Q9UPU5)
USP24, sequence (Q9UPU5 whole entry): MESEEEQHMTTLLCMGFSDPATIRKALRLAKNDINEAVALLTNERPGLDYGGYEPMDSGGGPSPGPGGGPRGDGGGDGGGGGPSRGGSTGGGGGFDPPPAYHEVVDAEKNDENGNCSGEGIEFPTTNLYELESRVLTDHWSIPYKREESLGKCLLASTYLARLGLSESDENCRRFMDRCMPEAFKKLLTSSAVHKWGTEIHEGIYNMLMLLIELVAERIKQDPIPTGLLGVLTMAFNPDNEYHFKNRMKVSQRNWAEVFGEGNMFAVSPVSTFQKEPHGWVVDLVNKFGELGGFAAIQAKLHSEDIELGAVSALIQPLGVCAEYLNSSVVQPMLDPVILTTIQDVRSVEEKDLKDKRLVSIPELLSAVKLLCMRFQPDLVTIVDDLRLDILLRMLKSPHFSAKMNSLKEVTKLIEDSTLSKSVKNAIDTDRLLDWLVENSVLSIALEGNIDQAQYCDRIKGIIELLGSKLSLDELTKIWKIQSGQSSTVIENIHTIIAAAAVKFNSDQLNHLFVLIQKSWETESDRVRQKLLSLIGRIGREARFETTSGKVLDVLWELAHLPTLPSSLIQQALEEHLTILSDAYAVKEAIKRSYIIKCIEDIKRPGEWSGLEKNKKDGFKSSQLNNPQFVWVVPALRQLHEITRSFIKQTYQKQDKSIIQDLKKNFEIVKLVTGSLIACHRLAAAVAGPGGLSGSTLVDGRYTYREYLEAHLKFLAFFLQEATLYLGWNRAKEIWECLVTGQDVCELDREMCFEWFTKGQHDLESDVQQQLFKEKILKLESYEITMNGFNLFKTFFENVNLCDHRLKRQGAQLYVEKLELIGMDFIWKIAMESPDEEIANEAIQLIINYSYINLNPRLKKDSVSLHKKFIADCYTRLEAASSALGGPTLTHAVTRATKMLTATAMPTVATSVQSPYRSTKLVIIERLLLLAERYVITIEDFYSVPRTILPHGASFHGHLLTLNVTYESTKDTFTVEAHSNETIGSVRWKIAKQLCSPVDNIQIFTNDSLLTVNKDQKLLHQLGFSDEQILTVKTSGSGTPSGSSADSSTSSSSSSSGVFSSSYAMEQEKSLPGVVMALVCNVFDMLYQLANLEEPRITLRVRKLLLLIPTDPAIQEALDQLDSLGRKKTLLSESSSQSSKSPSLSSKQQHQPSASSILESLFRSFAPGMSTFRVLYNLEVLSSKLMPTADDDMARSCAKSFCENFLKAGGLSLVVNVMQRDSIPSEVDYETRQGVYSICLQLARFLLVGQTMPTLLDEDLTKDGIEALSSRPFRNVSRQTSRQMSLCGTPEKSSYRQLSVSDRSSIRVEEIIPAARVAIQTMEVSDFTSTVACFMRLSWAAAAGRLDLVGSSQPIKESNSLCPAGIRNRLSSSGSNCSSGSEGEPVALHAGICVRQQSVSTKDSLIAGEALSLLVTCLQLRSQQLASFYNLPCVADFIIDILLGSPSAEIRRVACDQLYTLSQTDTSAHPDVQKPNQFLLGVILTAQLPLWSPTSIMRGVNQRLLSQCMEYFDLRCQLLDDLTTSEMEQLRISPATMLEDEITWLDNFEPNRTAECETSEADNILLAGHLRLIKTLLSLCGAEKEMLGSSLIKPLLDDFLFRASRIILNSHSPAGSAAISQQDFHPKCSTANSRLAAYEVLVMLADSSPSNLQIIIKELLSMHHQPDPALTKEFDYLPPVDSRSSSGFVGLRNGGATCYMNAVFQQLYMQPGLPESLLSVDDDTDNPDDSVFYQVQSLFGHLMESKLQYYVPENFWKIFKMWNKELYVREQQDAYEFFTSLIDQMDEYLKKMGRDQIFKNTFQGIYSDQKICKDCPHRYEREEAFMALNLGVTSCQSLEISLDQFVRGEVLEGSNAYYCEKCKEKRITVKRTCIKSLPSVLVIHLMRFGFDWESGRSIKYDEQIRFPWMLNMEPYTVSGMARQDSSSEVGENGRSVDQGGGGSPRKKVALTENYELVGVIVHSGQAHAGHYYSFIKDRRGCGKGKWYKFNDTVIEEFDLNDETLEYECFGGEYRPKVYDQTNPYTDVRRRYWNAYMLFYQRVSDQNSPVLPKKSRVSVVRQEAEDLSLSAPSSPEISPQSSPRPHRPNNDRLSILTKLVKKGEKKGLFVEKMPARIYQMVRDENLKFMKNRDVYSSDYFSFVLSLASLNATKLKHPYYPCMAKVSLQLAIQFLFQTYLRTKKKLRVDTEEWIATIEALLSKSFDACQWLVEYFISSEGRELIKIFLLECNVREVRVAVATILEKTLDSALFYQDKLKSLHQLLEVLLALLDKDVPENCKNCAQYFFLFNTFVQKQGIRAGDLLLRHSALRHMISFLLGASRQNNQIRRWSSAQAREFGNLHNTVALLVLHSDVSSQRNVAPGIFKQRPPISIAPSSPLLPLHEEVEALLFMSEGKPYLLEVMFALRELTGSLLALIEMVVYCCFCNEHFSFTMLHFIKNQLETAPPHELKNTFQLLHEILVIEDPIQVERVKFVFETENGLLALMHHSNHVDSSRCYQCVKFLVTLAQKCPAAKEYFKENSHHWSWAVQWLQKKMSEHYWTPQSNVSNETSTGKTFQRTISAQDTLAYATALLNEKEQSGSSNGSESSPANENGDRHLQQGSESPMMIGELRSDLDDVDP
Method in brief: as §1

USP25 = target: T3, USP25 (UniProt Q9UHP3)
T3 sequence (whole entry): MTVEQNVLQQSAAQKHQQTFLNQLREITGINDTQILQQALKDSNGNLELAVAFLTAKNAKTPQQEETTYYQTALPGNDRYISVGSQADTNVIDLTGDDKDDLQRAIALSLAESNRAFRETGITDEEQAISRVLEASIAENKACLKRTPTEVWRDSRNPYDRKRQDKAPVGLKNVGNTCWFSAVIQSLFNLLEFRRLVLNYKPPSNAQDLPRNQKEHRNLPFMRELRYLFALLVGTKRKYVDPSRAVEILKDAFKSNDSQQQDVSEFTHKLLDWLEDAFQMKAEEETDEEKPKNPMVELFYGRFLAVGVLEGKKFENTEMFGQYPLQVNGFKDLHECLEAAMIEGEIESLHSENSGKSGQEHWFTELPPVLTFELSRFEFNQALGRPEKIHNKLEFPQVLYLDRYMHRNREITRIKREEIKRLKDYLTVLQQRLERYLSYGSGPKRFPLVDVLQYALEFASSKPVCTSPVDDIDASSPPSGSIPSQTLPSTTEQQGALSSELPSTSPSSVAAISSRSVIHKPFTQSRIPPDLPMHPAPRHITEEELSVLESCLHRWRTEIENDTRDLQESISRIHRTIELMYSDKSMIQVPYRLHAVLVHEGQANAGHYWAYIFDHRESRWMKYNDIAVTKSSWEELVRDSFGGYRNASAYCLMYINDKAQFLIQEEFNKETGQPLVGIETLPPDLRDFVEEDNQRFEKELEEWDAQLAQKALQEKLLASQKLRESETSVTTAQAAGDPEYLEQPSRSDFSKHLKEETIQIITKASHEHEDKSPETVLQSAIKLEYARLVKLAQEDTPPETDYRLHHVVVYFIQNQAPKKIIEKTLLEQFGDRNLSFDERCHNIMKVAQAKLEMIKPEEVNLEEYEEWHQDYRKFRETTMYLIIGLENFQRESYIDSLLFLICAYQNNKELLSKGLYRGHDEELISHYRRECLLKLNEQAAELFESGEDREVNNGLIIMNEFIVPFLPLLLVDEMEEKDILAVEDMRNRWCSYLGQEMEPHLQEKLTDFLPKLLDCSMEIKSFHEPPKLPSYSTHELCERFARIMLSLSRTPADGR
Method in brief: as §1

USP28 = target: T4, USP28 (UniProt Q96RU2)
T4 sequence (whole entry): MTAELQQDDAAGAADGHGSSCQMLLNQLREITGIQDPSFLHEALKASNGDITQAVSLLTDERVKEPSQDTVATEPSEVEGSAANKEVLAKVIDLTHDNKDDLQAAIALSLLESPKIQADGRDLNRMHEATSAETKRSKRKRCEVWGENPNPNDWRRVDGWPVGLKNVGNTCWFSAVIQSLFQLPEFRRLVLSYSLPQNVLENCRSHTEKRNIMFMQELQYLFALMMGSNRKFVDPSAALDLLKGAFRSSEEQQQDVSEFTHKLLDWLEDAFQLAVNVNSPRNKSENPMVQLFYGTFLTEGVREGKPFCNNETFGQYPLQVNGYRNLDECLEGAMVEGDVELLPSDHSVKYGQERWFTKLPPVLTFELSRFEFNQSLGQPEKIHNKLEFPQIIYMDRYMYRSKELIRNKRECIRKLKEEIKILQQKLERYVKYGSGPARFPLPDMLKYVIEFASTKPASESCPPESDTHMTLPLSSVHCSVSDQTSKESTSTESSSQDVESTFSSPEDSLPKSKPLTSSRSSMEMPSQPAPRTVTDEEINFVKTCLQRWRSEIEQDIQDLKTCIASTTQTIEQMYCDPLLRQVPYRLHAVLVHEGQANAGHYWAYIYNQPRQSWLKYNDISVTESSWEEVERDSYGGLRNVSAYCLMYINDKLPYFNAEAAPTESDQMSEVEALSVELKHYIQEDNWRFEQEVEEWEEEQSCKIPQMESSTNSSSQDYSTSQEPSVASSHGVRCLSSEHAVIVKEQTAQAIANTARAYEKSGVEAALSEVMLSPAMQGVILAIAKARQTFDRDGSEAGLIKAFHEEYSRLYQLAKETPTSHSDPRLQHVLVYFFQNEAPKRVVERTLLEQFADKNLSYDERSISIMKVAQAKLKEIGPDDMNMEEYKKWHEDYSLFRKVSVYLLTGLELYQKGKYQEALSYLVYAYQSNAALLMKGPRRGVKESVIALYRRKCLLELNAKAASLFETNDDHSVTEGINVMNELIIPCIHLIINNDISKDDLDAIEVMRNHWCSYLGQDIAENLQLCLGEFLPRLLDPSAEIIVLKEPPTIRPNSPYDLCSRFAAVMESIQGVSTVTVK
Method in brief: as §1

Measured: log2 ratio of Biotin-Ahx-Ub-VS probe labelling

Cl.Cn1nccc1C(NC(=O)CCl)c1ccccc1 (stereo not given)
inactive: USP19 -0.0802 | USP22 -0.153 | USP24 -0.00471 | USP25 -0.455 | USP28 -0.472
